# Data: the supplement of paper PMC9262897, “Low-cost anti-mycobacterial drug discovery using engineered E. coli” (Nature Communications, 2022)
# Where a name gives a salt, the structure may show the parent alone. ± gives the standard deviation of the averaged measurements.
# Test system: E. coli TESEC Mtb Alr
# Assay: growth (OD600 after 10 h); higher = more growth (less inhibition)
# Details: compound 0.1 mM
# Description: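 TESEC Mtb Alr E. coli, or the Alr+ wild-type control, in 384-well plates with Prestwick library compounds at 0.1 mM and 1% DMSO, across arabinose induction levels of 1E3 to 1E7 nM. Growth is read as OD600 after 10 h at 37 °C in triplicate biological replicates.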
# [1] = arabinose 1000 nM, raw OD600 reference: median of DMSO wells 0.294, cell-free background 0.041
# [2] = arabinose 10000 nM, raw OD600 reference: median of DMSO wells 0.264, cell-free background 0.041
# [3] = arabinose 100000 nM, raw OD600 reference: median of DMSO wells 0.201, cell-free background 0.041
# [4] = arabinose 1000000 nM, raw OD600 reference: median of DMSO wells 0.193, cell-free background 0.041
# [5] = arabinose 10000000 nM, raw OD600 reference: median of DMSO wells 0.146, cell-free background 0.041
Compound,growth [1],growth [2],growth [3],growth [4],growth [5]
CC(C(=O)O)c1ccc2c(c1)[nH]c1ccc(Cl)cc12 (stereo not given) [Carprofen],0.116 ± 0.006,0.107 ± 0.0066,0.1024 ± 0.001,0.0781 ± 0.0038,0.111 ± 0.0039
CC(C)(C)NC[C@H](O)COc1ccccc1C1CCCC1 [Penbutolol sulfate],0.225 ± 0.0034,0.321 ± 0.0081,0.162 ± 0.011,0.128 ± 0.0083,0.142 ± 0.013
COc1c2occc2c(OC)c2c(=O)cc(C)oc12 [Khellin],0.2539 ± 0.0022,0.245 ± 0.0065,0.189 ± 0.0037,0.149 ± 0.0057,0.1439 ± 0.00044
C[C@H](Cc1cc2c(c(C(N)=O)c1)N(CCCO)CC2)NCCOc1ccccc1OCC(F)(F)F [Silodosin],0.251 ± 0.0074,0.273 ± 0.0053,0.171 ± 0.019,0.158 ± 0.015,0.14 ± 0.0083
CO[C@H]1C[C@H](O[C@H]2[C@H](C)[C@@H](O[C@@H]3O[C@H](C)C[C@H](N(C)C)[C@H]3OC(C)=O)[C@@H](C)C[C@@]3(CO3)C(=O)[C@H](C)[C@@H](OC(C)=O)[C@@H](C)[C@@H](C)OC(=O)[C@@H]2C)O[C@@H](C)[C@@H]1OC(C)=O [Troleandomycin],0.0647 ± 0.0085,0.0495 ± 0.0021,0.0702 ± 0.0019,0.04923 ± 0.00025,0.0672 ± 0.00087
COc1ccccc1O [Guaiacol],0.314 ± 0.0073,0.2742 ± 0.0019,0.192 ± 0.012,0.203 ± 0.012,0.135 ± 0.0042
CCOC(=O)[C@H](CCc1ccccc1)N[C@H]1CCc2ccccc2N(CC(=O)O)C1=O [Benazepril HCl],0.044 ± 0.0065,0.0504 ± 0.011,0.253 ± 0.023,0.173 ± 0.0047,0.1615 ± 0.0012
CC(C)(Sc1cc(C(C)(C)C)c(O)c(C(C)(C)C)c1)Sc1cc(C(C)(C)C)c(O)c(C(C)(C)C)c1 [Probucol],0.298 ± 0.014,0.259 ± 0.0043,0.236 ± 0.028,0.172 ± 0.0035,0.173 ± 0.02
